This is a sample that favours compounds with a hit; in the whole collection about 1% have one here.
GRP78 ERSR act: induces the endoplasmic reticulum stress response in human glioma cells; U87-MG GRP78 promoter luciferase reporter, 16 h; actives 0.02% (n = 420,000); Potency, µM, inactives show at the highest dose activation, usual class: activators; active = well fitted activation curve with a large enough effect; note: potency is the fitted concentration of half-maximal effect; series mostly up to about 76 µM; % of control where 0% means no effect; nearly all actives have a fitted effect of over 35% in size
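Stably transfected U87-MG human glioma cells carrying a GRP78-based luminescent sensor were seeded at 1000 cells/well, pin-dosed with compounds and incubated 16 h. Luciferase reagent was then added, and end-point luminescence was read after 10 min at room temperature.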
TRPML1 agonist: human mucolipin-1 channel agonism; Q9GZU1; TRPML1-expressing cells, Ca2+ dye fluorescence, FDSS; activation, % (concentration not given with the values); actives 0.12% (n = 410,000); AID 624414; in the data active = activation above about 50%; note: 0% is about no effect
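Cells: TRPML1-DL, 1X Tet inducer, ~16 h at 37 degrees C/5% CO2. Dye: ABD Ca8 no-wash + quencher, 45-90 min RT. Read: 10 s baseline, compound add, 110 s agonist phase; 54-4 EC80 (4uM final), 110 s antagonist phase.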
hERG WT inh: blocks the wildtype human KCNH2 potassium channel; Q12809; U2OS, BacMam KCNH2, thallium flux FluxOr; hits give low values; activity change, % at 1.84 µM; actives 0.37% (n = 340,000);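 active = maximum activity change below -70%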; note: % is set by controls: 0 for no effect and ±100 for the full control effect
Target sequence (Q12809 whole entry, looked up): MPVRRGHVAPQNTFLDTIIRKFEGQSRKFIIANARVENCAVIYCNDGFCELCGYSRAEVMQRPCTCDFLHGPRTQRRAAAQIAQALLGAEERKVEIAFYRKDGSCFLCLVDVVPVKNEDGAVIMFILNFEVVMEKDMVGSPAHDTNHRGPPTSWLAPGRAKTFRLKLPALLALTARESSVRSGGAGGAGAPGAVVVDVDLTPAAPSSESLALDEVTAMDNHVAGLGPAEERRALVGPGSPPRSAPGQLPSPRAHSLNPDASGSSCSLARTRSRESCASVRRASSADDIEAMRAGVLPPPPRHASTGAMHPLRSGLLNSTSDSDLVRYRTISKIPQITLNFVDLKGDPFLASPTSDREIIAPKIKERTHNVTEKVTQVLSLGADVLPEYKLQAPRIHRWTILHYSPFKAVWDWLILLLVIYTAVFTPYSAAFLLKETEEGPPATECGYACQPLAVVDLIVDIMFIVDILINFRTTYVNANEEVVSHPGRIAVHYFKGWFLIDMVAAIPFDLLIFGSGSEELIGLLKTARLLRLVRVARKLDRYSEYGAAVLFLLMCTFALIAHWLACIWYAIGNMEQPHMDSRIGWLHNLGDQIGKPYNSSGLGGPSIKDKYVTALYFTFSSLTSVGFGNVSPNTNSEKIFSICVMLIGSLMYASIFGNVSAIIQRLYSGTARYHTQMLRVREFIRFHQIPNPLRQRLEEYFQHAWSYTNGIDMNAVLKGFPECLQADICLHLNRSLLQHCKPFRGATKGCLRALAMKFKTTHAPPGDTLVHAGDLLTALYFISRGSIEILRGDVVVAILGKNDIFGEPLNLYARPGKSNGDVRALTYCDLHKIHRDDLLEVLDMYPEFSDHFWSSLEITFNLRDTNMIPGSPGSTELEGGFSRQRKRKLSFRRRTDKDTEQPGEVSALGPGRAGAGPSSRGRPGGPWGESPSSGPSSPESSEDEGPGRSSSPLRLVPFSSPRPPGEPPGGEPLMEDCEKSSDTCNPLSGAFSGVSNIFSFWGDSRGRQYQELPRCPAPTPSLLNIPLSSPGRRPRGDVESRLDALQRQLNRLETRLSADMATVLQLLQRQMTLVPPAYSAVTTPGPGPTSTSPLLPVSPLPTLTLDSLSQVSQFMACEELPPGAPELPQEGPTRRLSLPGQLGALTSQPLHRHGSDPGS
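U2OS cells transduced with wild-type KCNH2 virus are loaded with FluxOr dye for 45 min, and thallium flux is measured in kinetic reads before and after stimulation buffer. Rate constants are normalized to DMSO controls.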
TSG101-PTAP inh: blocks PTAP/TSG101 interaction to inhibit HIV-1 budding; Fluorescence polarization, FITC-PTAP peptide / Tsg101 binding; Q99816; 340,000 tested, under 10 active; Potency, µM (series often up to 115 µM), for the others: top-dose activity change, negative = inhibition, most hits filed as inhibitors; AID 493005; active = well fitted inhibition curve with a large enough effect in the main read-out, with a control signal flat, not every such curve was filed as active; note: potency is the fitted concentration of half-maximal effect; % of control where 0% means no effect
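Fluorescence polarization binding of Tsg101 binding domain (10 uM final) to FITC-labeled PTAP peptide (50 nM final) in HEPES pH 7.5 buffer with NaCl, Tween 20, EDTA, TCEP. Compounds added before peptide; binding 20 min at RT.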
TRPML1 blocker: blocks the human TRPML1 channel. actives 0.02% (n = 390,000). AID 624415. activity change, negative = inhibition, % (no concentration beside the values). TRPML1-inducible cells, Ca2+ dye fluorescence, FDSS; hits give low values; inhibition of EC80 agonist-evoked calcium signal. Q9GZU1; in the data active = activity change below about -50%;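 note: stimulus is agonist 54-4 at its EC80 concentration; % is set by controls: 0 for no effect and ±100 for the full control effect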
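Calcium fluorescence in TRPML1-DL cells induced overnight with Tet: a 110 s read after compound pin addition, then a 110 s antagonist read after challenge with 54-4 at 4 uM final (EC80).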
KCNH2 3.1 block: blocks the human KCNH2 3.1 channel isoform; U2OS KCNH2 3.1, thallium flux FluxOr; hits give low values; activity change, % (tested at about 1.8 µM); actives 0.95% (n = 340,000); AID 720553;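 active = maximum activity change below -70%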;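 note: thallium influx rate constant from kinetic fluorescence after stimulation buffer; % is set by controls: 0 for no effect and ±100 for the full control effect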
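Channel expression came from 3.1 mutant virus (1.77 x 10^8 /mL) applied to suspended U2OS cells for 4 h. Flux was tracked with FluxOr dye plus Red40 quencher, and kinetic rate constants normalized to controls.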
* = called active by the depositor; i = inactive; ? = inconclusive; . = no result given.

SMILES	GRP78 ERSR act	TRPML1 agonist	hERG WT inh	TSG101-PTAP inh	TRPML1 blocker	KCNH2 3.1 block
CCCc1cc(=O)[nH]c(SC/C=C/c2ccccc2)n1	-2%	0	-14	-3%	5	-3
COC(=O)C1CCCCN1Cc1nc(N(C)C)c2ccccc2n1 (stereo not drawn)	-1%	.	.	.	.	.
CCCCCCCNC(=O)C1(CC2CC(c3cccc(Br)c3)=NO2)CCN(C(=O)CCCCCBr)CC1 (stereo not drawn)	-5%	0	-123*	-5%	0	-96*
S=C1NC[C@H](Cc2ccccc2)N1CC1CCN(CCCC2CCCC2)CC1	-1%	0	-40	0%	23	-88*
Cc1cccc2c(Nc3ccc4c(c3)OCO4)nc(CN3CCC(N4CCCCC4)CC3)nc12	-1%	.	.	.	.	.
COC(=O)C(CCCCNC(=O)c1ccc([N+](=O)[O-])cc1)NC(=O)c1ccc([N+](=O)[O-])cc1 (stereo not drawn)	?	0	?	1%	-19	-93*
CCOc1ccc(NC(=O)N2CCC(n3nnc4ccccc43)CC2)cc1	-2%	-1	i	-7%	0	-83*
O=C(O)c1cccc(NS(=O)(=O)c2ccc(S(=O)(=O)N3CCOCC3)cc2)c1	-6%	1	-11	-2%	-25	-7
CCCCCCCCCCCCCCCC[n+]1ccc(C)c2ccccc21	-12%	0	.	.	.	.
O=C1CC(N(CCc2ccccc2)C(=S)Nc2ccccc2)C(=O)N1c1ccccc1 (stereo not drawn)	4%	3	0	-2%	43	16
CC(C)(C)n1ncc2c(=O)n(Cc3ccccc3C#N)cnc21	-4%	1	.	.	-29	.
CC1CN(C(=O)CN2C(=O)NC3(CCCCCC3)C2=O)CC(C)O1 (stereo not drawn)	-4%	-1	0	0%	-4	-90*
CC(NC(=O)c1cc2c(=O)n(C)c3ccccc3c2n1C)c1ccc2c(c1)OCCO2 (stereo not drawn)	1%	1	-125*	-9%	15	-27
O=C(c1ccc(-c2cccc([N+](=O)[O-])c2)o1)N1CCN(c2ccc([N+](=O)[O-])cc2)CC1	-2%	1	-111*	1%	29	-116*
Cc1noc(C)c1C(=O)Nc1nc(-c2cc(F)ccc2F)cs1	4%	2	-1	-10%	24	-135*
COc1ccc(-c2cc(C(=O)Nc3ccc(S(=O)(=O)Nc4onc(C)c4C)cc3)c3ccccc3n2)cc1OC	2%	1	42	-5%	0	-81*
COc1cc(NC(=O)c2csc(-c3ccncc3)n2)cc(C(=O)Nc2cccc(C(F)(F)F)c2)c1	-2%	1	?	-1%	-7	-118*
CCOc1ccc(Br)cc1S(=O)(=O)Nc1cccc(S(=O)(=O)N2CCOCC2)c1	-6%	2	-223*	-1%	13	-9
CCOc1ccc(C(=O)Nc2cc(-c3nc4ccccc4[nH]3)ccc2Cl)cc1[N+](=O)[O-]	-13%	0	-27	-4%	8	-70*
COc1ccc(-n2c(C)nc3cc(C(=O)NCCN4CCOCC4)ccc32)cc1	-4%	1	-183*	-9%	-11	3
O=C(CN1CCN(S(=O)(=O)c2ccc(Br)cc2)CC1)N/N=C/c1ccc(Br)s1	-5%	4	-27	-5%	0	-76*
COc1ccc(-c2cc(C)cc3c2OC(CNC(=O)c2cc(C(C)C)on2)C3)nn1 (stereo not drawn)	-4%	.	.	.	.	.
Cc1ccc(N2CCN(C(=O)Nc3cccc([N+](=O)[O-])c3)CC2C)cc1 (stereo not drawn)	-3%	6	-77*	-2%	-5	-74*
Cc1cc(C)n(CC(=O)N2CCC(n3c(C(C)C)nc4cccnc43)CC2)n1	-5%	.	.	.	.	.
Cc1cc(C)c(C(=O)NCc2nc(-c3cccc(NC(=O)C4CCCN(C)C4)c3)oc2C)[nH]1 (stereo not drawn)	0%	.	.	.	.	.
O=C(Nc1ccccc1)c1ccc2snnc2c1	12%	-1	-5	-1%	1	-14
CCOC(=O)CN[C@@H](C(=O)N1CC[C@H]1C(=O)NCc1ccc(/C(N)=N/O)cc1)C1CCCCC1	-3%	.	.	.	.	.
CC1CCN(c2ccc(NC(=O)Cc3ccccc3)cc2)CC1	4%	0	-8	2%	-51*	-2

Assay outcomes (PubChem)
